Assay outcomes: PubChem BioAssay, National Center for Advancing Translational Sciences (NCATS)
Only some compounds are listed: those with a hit (about 9.2% of all), similar ones and a draw of the others.
ELG1 genotox = qHTS screen for small molecules that induce genotoxicity in human embryonic kidney (HEK293T) cells expressing luciferase-tagged ELG1; HEK293T ELG1-luciferase reporter, luminescence, 16 h; Potency, µM (series often up to 46 µM), inactives show at the highest dose activity change, positive = activation, actives largely listed as activators; hit rate 1.3% among 330,000; AID 504466, 2011; also: % of control where 0% means no effect; nearly all actives have a fitted effect of over 60% in size
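Luminescence read-out: rising ELG1-luciferase signal, reflecting elevated ELG1 protein under genetic stress, flags genotoxic compounds. Cells were treated for 16 hr at 37 °C before ONE-Glo detection.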
NPC1 promoter act = qHTS Assay for NPC1 Promoter Activators. Huh7 NPC1 promoter luciferase reporter, 24 h. Potency, µM (top dose mostly 9.22 µM), for inactives: top-dose activation, most hits filed as activators. hit rate 2.4% among 320,000. AID 485313, 2010; also: % of control where 0% means no effect; nearly all actives have a fitted effect of over 60% in size
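In 1536-well qHTS, Huh7 cells harboring an NPC1 promoter–luciferase construct received compound for 24 h; activation was quantified by luminescence following luciferase reagent addition.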
SMN2 splice up = qHTS Assay for Enhancers of SMN2 Splice Variant Expression | hit rate 2.8% among 210,000 | HEK293 SMN2-luciferase splicing reporter, luminescence, 30-36 h | Potency, µM (top dose mostly 46.1 µM), inactives show at the top dose activity change, positive = activation, most hits filed as activators | AID 1458, 2008; also: % of control where 0% means no effect; nearly all actives have a fitted effect of over 55% in size
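HEK293 cells carry an SMN2 […]–luciferase reporter in which exon 7 inclusion puts luciferase in frame. Cells were plated 10-12 h before compound addition, then incubated 30-36 h at 37C. ONE-Glo luminescence was read; sodium butyrate at 4.5 mM final served as control.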
Rab9 promoter act = qHTS Assay for Rab9 Promoter Activators | AID 485297, 2010 | Huh7 Rab9 promoter-luciferase reporter, luminescence, 24 h | Potency, µM (highest dose often 9.22 µM), for inactives: top-dose activation, negative = inhibition, actives largely listed as activators | hit rate 2.8% among 320,000; also: % of control where 0% means no effect; nearly all actives have a fitted effect of over 60% in size
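Quantitative HTS format; Huh7 Rab9-luciferase reporter cells (1500/well) receive compound 2 h post-plating, incubate 24 h at 37 °C, then get luciferase reagent for 10 min before luminescence reading.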
FLuc counter = qHTS profiling assay for firefly luciferase inhibitor/activator using purifed enzyme and Km concentrations of substrates (counterscreen for miR-21 project); Luciferin 4-monooxygenase (Photinus pyralis), P08659; purified FLuc, Km substrates, luminescence inhibition; Potency, µM (titrated, usually from 57.5 µM), inactives show top-dose activity change, negative = inhibition, most hits filed as inhibitors; hit rate 6.9% among 360,000;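 also: plate controls were vehicle for no effect and reference inhibitor for full effect; nearly all actives have a fitted effect of over 55% in size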
Target sequence (P08659 whole entry, looked up): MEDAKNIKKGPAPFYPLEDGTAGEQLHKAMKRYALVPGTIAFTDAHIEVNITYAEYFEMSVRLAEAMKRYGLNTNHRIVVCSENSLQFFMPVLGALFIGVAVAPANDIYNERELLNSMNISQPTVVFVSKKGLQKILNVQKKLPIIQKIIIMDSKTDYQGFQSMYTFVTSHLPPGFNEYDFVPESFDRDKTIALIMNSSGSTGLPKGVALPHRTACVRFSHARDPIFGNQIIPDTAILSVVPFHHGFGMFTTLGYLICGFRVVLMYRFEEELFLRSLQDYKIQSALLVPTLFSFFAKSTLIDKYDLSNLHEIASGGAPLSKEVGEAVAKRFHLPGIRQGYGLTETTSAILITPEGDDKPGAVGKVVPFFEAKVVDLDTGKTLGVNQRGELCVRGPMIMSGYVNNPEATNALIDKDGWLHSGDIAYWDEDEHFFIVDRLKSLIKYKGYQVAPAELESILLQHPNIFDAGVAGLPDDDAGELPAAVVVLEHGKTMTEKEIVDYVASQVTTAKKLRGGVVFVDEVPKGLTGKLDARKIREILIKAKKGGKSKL
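Purified P. pyralis luciferase, 10 nM final, with Km-level 10 uM D-luciferin and 10 uM ATP in 50 mM Tris acetate pH 7.5, 10 mM Mg acetate, 0.01% Tween-20, 0.05% BSA; 6-point qHTS titration about 60 µM downward; luminescence read.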
ELG1 repair inh = qHTS screen for small molecules that inhibit ELG1-dependent DNA repair in human embryonic kidney (HEK293T) cells expressing luciferase-tagged ELG1; Potency, µM (doses to about 46.1 µM), inactives show top-dose activity change, negative = inhibition, usual class: inhibitors; HEK293T ELG1-luciferase reporter, luminescence, 16 h; DNA damage induced by 5-fluorouridine; AID 504467, 2011; hit rate 2.3% among 330,000; also: % is scaled to controls: 0 for no effect and ±100 for the full control effect; nearly all actives have a fitted effect of over 55% in size
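Step one: seed 2,000 cells per well. Step two: pin-transfer compound or DMSO alongside 5-fluorouridine. Step three: incubate 16 hr, 37 °C, 5% CO2. Step four: add ONE-Glo, wait 30 min, read luminescence.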
Numbers without * were called inactive; ? = inconclusive; / = no result given. Calls follow the shape of the dose curve; as a rule, active = well fitted curve in the direction sought with a large enough effect; inconclusive = small, poorly fitted or top-dose-only effect, or another doubt; inactive = no such curve, though single readings can be large; an effect the other way counts as inactive or inconclusive. Potency is read from the fitted curve at half-maximal effect.

SMILES | ELG1 genotox | NPC1 promoter act | SMN2 splice up | Rab9 promoter act | FLuc counter | ELG1 repair inh
N#Cc1cnn2c(-c3ccc(Cl)cc3Cl)ccnc12 | 3% | -10% | -5% | -3% | 0% | -5%
O=C(CCSCc1ccccc1)Nc1ccc2c(c1)OCCO2 | 7% | -2% | / | 10% | 9.5µM* | ?
COc1c(O)cc2c(-c3ccccc3)cc(=O)oc2c1OC | / | / | 2% | / | / | /
Cn1c(O)c(C(C#N)=C2N=c3ccccc3=N2)c2ccccc21 | 1% | 15% | 5% | 6% | 9.5µM* | 1%
CC(=O)Nc1nc(C)cs1 | 4% | -5% | -7% | 0% | -2% | 10%
CCN1/C(=C/c2ccc3cc(C)ccc3[n+]2CC)Sc2cc(C)ccc21 | -4% | -34% | -63% | -41% | -12% | 2.1µM*
CCCCOC(=O)Nc1ccc(C)c(Cl)c1 | ? | 3.5µM* | ? | 2.8µM* | 6.7µM* | ?
CC(C)c1nc2ccc(Br)cn2c1NC1CCCC1 | -12% | -6% | -25% | -8% | 3% | ?
O=C(NNC(=S)Nc1ccccc1Cl)c1ccccc1Br | 3.7µM* | 2.8µM* | / | 4µM* | 11µM* | ?
CCC(C)(C)n1nnnc1C(c1ccccc1)N1CCN(Cc2ccccc2)CC1 (configuration not stated) | -3% | -8% | / | -5% | 1% | 8%
O=C(Nc1cccc(-c2nc3ccccc3c(=O)o2)c1)c1ccccc1 | 5% | 2% | -30% | 1% | -4% | 4%
O=C(Nc1ccccc1)C1CCCCC1 | 0% | -1% | / | -2% | -1% | 13%
Cc1ccc(NC(=O)c2ccc(OCc3c(C)noc3C)cc2)nc1 | 0% | 3% | / | 2% | -6% | -17%
O=C(c1ccc(Cl)c(S(=O)(=O)NCc2ccccc2)c1)N1CCN(c2ccccn2)CC1 | -7% | -5% | -25% | 0% | -1% | 23µM*
CN(C)c1ccc(/C=N/N=C2/SC(CC(=O)O)C(=O)N2c2ccc(O)cc2)cc1 (configuration not stated) | 0% | -1% | -7% | 26% | ? | 17%
COc1ccc(-n2c(=O)c3c4c(sc3n(CC(=O)C(C)(C)C)c2=O)CCCC4)c(OC)c1 | / | / | 3% | / | 1% | /
CCOC(=O)c1sc2nc(C)nc(NCc3ccc(F)cc3)c2c1C | -15% | -1% | / | 0% | -9% | 7.3µM*
CC(=O)c1c(C)[nH]c(C(=O)NCCc2c[nH]c3ccccc23)c1C | ? | ? | / | ? | -12% | ?
Cc1cccc(OCC(=O)Nc2cccc(C(=O)OCc3cc(=O)n4c(C)csc4n3)c2)c1 | / | / | / | / | -14% | /
Cc1nc2cccnc2n1C1CCN(C(=O)Nc2ccccc2)CC1 | / | / | / | / | -11% | /
Cc1sc2nc(CN3CCOCC3)[nH]c(=S)c2c1C | 1% | -2% | -1% | 6% | -12% | -13%
Cc1ccnc(NC(=O)c2cccc(NC(=O)COc3ccccc3)c2)c1 | 4% | -3% | 29% | 4% | 17µM* | 12%
Fc1ccc(Cc2cn3cc(-c4ccc(Cl)cc4)nc3s2)cc1 | / | / | ? | / | 0.6µM* | /
O=C(c1ccccc1)n1c(=S)nc2ccccn21 | 0.33µM* | 1µM* | / | 3.5µM* | 0.43µM* | ?
CC(=O)O[C@@H]1C(CO[Si](C)(C)C(C)(C)C)=C(Br)C(=O)[C@@H]2O[C@]12C | / | / | -4% | / | / | /
COc1cccc(CN2CCN(c3nc4nonc4nc3NC3CC3)CC2)c1 | -5% | -5% | -22% | -8% | 8% | -9%
